HCV inhibitor – qHTS Assay for Inhibitors of Hepatitis C Virus (HCV); Huh7.5.1 HCVcc-Cre infection, luciferase reporter, 44 h; Potency, µM (highest dose often 41.8 µM), for inactives: at the top dose activity change, negative = inhibition, hits mostly inhibitors; hit rate 3.4% among 340,000; AID 651820, 2012
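A cell-based infection assay in which seeded cells (1,000 per well) receive test compound after 4 h, are inoculated with HCVcc-Cre at approximately 0.5 moi, and are incubated 44 h before luminescence detection.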
AMA1-RON2 inh – qHTS for Inhibitors of AMA1-RON; Towards Development of Antimalarial Drug Lead: Primary Screen. AlphaScreen AMA1-biotinylated RON2 peptide binding. hit rate 0.2% among 360,000. AID 720542, 2013. Plasmodium falciparum AMA1 (3D7) - RON2 peptide interaction. Potency, µM (doses to about 58.2 µM), without a hit: top-dose activity change, negative = inhibition, usual class: inhibitors;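 further: 0% = vehicle wells and -100% = peptide control; nearly all actives have a fitted effect of over 45% in size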
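AMA1 (3D7) with his tag at 25 nM final met compounds first, then biotinylated RON2 peptide at 25 nM; detection used donor plus acceptor beads, 10 µg/mL apiece, read by AlphaScreen after 30 min at room temperature.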
Pf growth 96h – Primary qHTS for delayed death inhibitors of the malarial parasite plastid, 96 hour incubation | P. falciparum luciferase reporter growth, 96 h | Potency, µM (highest dose often 28.7 µM), without a hit: at the highest dose activity change, negative = inhibition, most hits filed as inhibitors | hit rate 6.9% among 320,000 | AID 504834, 2011
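P. falciparum expressing integrated firefly luciferase, in erythrocytes at 2% hematocrit, 0.05% parasitemia, incubated with compounds 96 h at 37 C, 5% CO2. Growth inhibition read as loss of luminescence; two-generation exposure targets delayed-death apicoplast inhibitors.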
Pf growth 48h – Primary qHTS for delayed death inhibitors of the malarial parasite plastid, 48 hour incubation; P. falciparum luciferase growth in erythrocytes, 48 h; Potency, µM (titrated, usually from 28.7 µM), without a hit: at the top dose activity change, negative = inhibition, most hits filed as inhibitors; hit rate 5.9% among 310,000; AID 504832, 2011
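Read-out is firefly luciferase luminescence from an integrated reporter in P. falciparum, so falling signal marks reduced parasite growth. Infected erythrocytes were at 2% hematocrit and 0.1% parasitemia (final) in Albumax-supplemented RPMI 1640.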
An asterisk follows results filed as active; ? = inconclusive; . = no result shown; [ ] = dose if it differs, or a comment. The list is not random: actives were taken first. Their share in the collection is about 11%. The call rests on the fitted dose curve; in most records, active means well fitted curve in the direction sought with a large enough effect; inconclusive means small, poorly fitted or top-dose-only effect, or another doubt; inactive means no such curve, though single readings can be large; an effect the other way counts as inactive or inconclusive. Unless noted, on the % scale 0 is the no-effect control and ±100 the full control effect; potency means the concentration at half of the fitted maximal effect.

SMILES	HCV inhibitor	AMA1-RON2 inh	Pf growth 96h	Pf growth 48h
S=C(NN=C(c1ccccc1)c1ccccn1)N(Cc1ccccn1)Cc1ccccn1	1.3µM*	11µM*	.	.
CC(=O)n1cc([C@H]2C=C(C(=O)N3CCN(Cc4ccccc4)CC3)O[C@@H](OCCCCO)C2)c2ccccc21	10%	-9%	5.2µM*	?
CCCC(=O)C1=C(O)C(C(=O)OC)C(C)(C)CC1=NCc1ccccc1 (stereo unspecified)	4%	-1%	7.4µM*	?
Cc1cccc2c(SCC(N)=O)nc(-c3ccccc3)nc12	7.1µM*	0%	167%	10%
CCSC1=N/C(=C/c2ccsc2)C(=O)N1c1ccccc1	?	26%	7.4µM*	20%
C=CCOc1c(Br)cc(/C=N/Nc2ccc(C(=O)O)cc2)cc1OCC	-6%	3%	32%	-5%
O=C(NC1CCS(=O)(=O)C1)c1cccc(Cl)c1 (stereo unspecified)	18%	0%	37%	20%
CSc1ccccc1C(=O)N(C)Cc1ccccc1	20%	-14%	83%	7%
FC(F)Sc1ccc(N=C2NN=C(c3ccc4c(c3)OCCO4)CS2)cc1	10µM*	18%	?	?
c1ccc(-c2nc3ccccn3c2NCc2ccc3c(c2)OCO3)cc1	-20%	-6%	92%	?
CCC(C)NC(=O)Nc1ccc(Br)cc1 (stereo unspecified)	5%	1%	?	14%[5.75 µM]
COc1ccc(NC(=O)CN2CCN(C3c4ccccc4-c4ccccc43)CC2)c(OC)c1	?	-6%	19%	?
O=C(NNS(=O)(=O)c1ccc(F)cc1)c1ccc(S(=O)(=O)N2CCCCC2)cc1	6%	8%	?	15%
O=C(COc1coc(CN2CCN(c3ccccc3F)CC2)cc1=O)Nc1ccccc1	?	-12%	30%	15%
CCOC(=O)C1(C)CCCN1C(=O)c1ccc(C(F)(F)F)nc1C (stereo unspecified)	.	-3%	.	.
CS(=O)(=O)N(Cc1ccccc1)c1ccc(C(=O)Nc2ccccc2Sc2ccccc2)cc1	7%	17%	15µM*	12µM*
CC(=O)O[C@@H](Cc1ccc(O)cc1)C(=O)CC(C)C	.	1%	.	.
CC1=C2C(=O)C3C(CC=C4CC(O)CCC43C)C2CCC12OC1CC(C)CNC1C2C (stereo unspecified)	16%	8%	?	13µM*
CCN1CCN(c2ncc(C(=O)N3CCCc4ccccc43)c3ccccc23)CC1	?	-7%	12µM*	?
Cn1c2c(c(=O)n(C)c1=O)C1(C(=O)Nc3ccccc31)C(C#N)=C(N)O2 (stereo unspecified)	7%	12%	8.3µM*	10µM*
Cc1ccc(Cn2c(N/N=C/c3ccncc3)nc3c2c(=O)n(C)c(=O)n3C)cc1	?	31%	3.7µM*	10µM*
CCN(CCNC(=O)CS(=O)(=O)Cc1nc(-c2cccc(OC)c2)oc1C)c1ccccc1	22µM*	-18%	?	-17%
CN(C)c1ccc(N=Cc2nc(-c3ccccc3)oc2O)cc1	-23%	-8%	.	?
CC/C(=N\OC(=O)c1ccc(OC(C)C)cc1)c1ccc(C)cc1	-12%	-3%	15µM*	.
COc1cc(C2SCCS2)cc(Br)c1Oc1ncccc1[N+](=O)[O-]	?	?	?	-1%
SMILES	HCV inhibitor	AMA1-RON2 inh	Pf growth 96h	Pf growth 48h
CCC(C)NS(=O)(=O)c1ccc(S(=O)(=O)N2CCCC3(CCCCC3)C2)cc1 (stereo unspecified)	10µM*	-8%	.	?
COC(=O)C(CC(=O)c1ccc(Br)cc1)n1ccnc1 (stereo unspecified)	1.3µM*	.	-30%	?
COCOCCn1cc(CN2CCS(=O)(=O)N(Cc3ccc(-c4ccc(Cl)nc4)cc3)C(C(C)C)C2=O)nn1 (stereo unspecified)	.	6%	.	.
COc1ccc(C(=O)Nc2ccc(NC(=O)c3ccccn3)cn2)cc1	-20%	4%	-3%	21%
CCCn1c(SCC(=O)N2CCCCC2)nnc1C(C)C	1%	24%	13%	14%
COc1ccc(-c2ccc(-c3noc(C(C)C)n3)c(OC)n2)cc1	1.6µM*	20%	-3%	24%
COc1ccc(C(=O)Nc2ccc3oc(-c4cccc(F)c4)nc3c2)cc1OC	?	21%	?	.
CC(=O)OC1COC(N2CCc3cc(Br)c([N+](=O)[O-])cc32)C(OC(C)=O)C1OC(C)=O (stereo unspecified)	6%	-9%	.	-9%
O=C(N/N=C/c1ccc([N+](=O)[O-])o1)c1ccc(NS(=O)(=O)c2cccs2)cc1	10%	-17%	0.93µM*	3.7µM*
O=C(CCC(=O)c1ccc(F)cc1)NC1CCCN(Cc2ccccc2F)C1 (stereo unspecified)	-9%	0%	13µM*	1%
CCOC(=O)C1CCN(C(=O)Cn2ncc3c([nH]c4ccccc43)c2=O)CC1	14%	-3%	21%	26%
CC(=O)Nc1ccc2c(CSc3nnc(-c4cccnc4)n3-c3ccc(C)cc3C)cc(=O)oc2c1	-20%	-1%	7.4µM*	?
Nc1nnc(/C=C/c2ccccc2)s1	7%	27%	-11%	70%
Cc1ccc(CNc2nc(C)c(C(=O)N(C)C)s2)cc1	-16%	-1%	23%	-47%
CC(C)(C)OC(=O)N1CCC(C(=O)N2CCCCCC2)CC1	16%	-2%	12µM*	1%
Cc1ccc(C)c(S(=O)(=O)N2CCN(C(=O)c3cccn3C)CC2)c1	11%	-21%	1%	-18%
Cc1cc(C(=O)Nc2ccc(F)c(Cl)c2)on1	3%	6%	33%	?
COc1ccc(C(=O)NCCc2c[nH]c3ccccc23)cc1S(=O)(=O)N1CCCCC1C (stereo unspecified)	?	-12%[11.6 µM]	13µM*	8.3µM*
CCCc1nc2ccccc2n1CCOc1ccccc1	-11%	-17%	4.1µM*	.
Nc1nnc2cc(Br)ccc2n1	.	16%	.	.
C=CCOc1ccc(-c2nc3c(c(=O)[nH]c(=O)n3CCC)n2CCCC)cc1	5%	-2%	7%	0%
O=C(NCCc1ccc(O)c(Br)c1)c1ccc(Br)o1	.	0%	.	.
CC1CCN(S(=O)(=O)c2ccc3c(c2)c(=O)c(C(=O)NCc2ccco2)cn3C)CC1	-20%	-6%	15µM*	?
COc1ccc(-c2n[nH]c(C(F)(F)F)c2-c2cc3ccccc3o2)c(O)c1	11µM*	58%	16%	2.1µM*
